This is a sample that favours compounds with a hit; in the whole collection about 11% have one here.
AmpC inh no detg = inhibitors of E. coli AmpC beta-lactamase without detergent. Potency, µM (doses to about 57.1 µM), inactives show at the top dose activity change, negative = inhibition, usual class: inhibitors. AID 485341. hit rate 0.52% among 330,000. AmpC nitrocefin hydrolysis, absorbance 480 nm, 0.0001% Triton. P00811;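 note: plate controls were no compound for no effect and no enzyme for full effect; nearly all actives have a fitted effect of over 20% in size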
Target sequence (P00811 whole entry, looked up): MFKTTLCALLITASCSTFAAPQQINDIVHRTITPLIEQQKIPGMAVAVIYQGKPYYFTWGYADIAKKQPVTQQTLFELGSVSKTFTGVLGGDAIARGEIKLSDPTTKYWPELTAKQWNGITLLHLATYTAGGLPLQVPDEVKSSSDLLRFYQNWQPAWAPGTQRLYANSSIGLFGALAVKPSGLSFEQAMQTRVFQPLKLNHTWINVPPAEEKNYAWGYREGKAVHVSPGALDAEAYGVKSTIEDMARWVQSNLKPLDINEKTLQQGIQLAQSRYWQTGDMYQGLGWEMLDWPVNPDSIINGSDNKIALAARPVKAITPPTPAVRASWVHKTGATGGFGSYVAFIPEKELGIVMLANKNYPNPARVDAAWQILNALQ
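AmpC (5.3 nM in the dispensed reagent) in 20 mM phosphate pH 7.0 with 0.01% (detergent screen) or 0.0001% Triton X-100 was preincubated with compounds for 15 min at room temperature. Nitrocefin was then added from an 800 uM solution, and hydrolysis was followed at 480 nm.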
Pf growth 96h = P. falciparum growth inhibition at 96 hour, primary screen for plastid delayed-death inhibitors; P. falciparum luciferase reporter growth, 96 h; Potency, µM (titrated, usually from 28.7 µM), for the others: at the highest dose activity change, negative = inhibition, hits mostly inhibitors; hit rate 6.9% among 320,000; AID 504834
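Two-generation exposure (96 h) targets delayed-death phenotype. Reporter parasites carrying integrated firefly luciferase, in red cells at 2% hematocrit and 0.05% parasitemia final, kept at 37 C, 5% CO2; luminescence loss indicates inhibition.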
Pf growth 48h = inhibits P. falciparum growth in the first generation, 48 h; hit rate 5.9% among 310,000; Potency, µM (series often up to 28.7 µM), inactives show at the highest dose activity change, negative = inhibition, actives largely listed as inhibitors; P. falciparum luciferase growth in erythrocytes, 48 h; AID 504832
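Compounds are pin-transferred into medium, infected erythrocytes (2% hematocrit, 0.1% parasitemia final) are added, and plates sit one parasite generation at 37 C in 5% CO2. Detection reagent is then added and luminescence measured.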
AMA1-RON2 inh = AMA1-RON2 (P. falciparum) interaction inhibition. AlphaScreen AMA1-biotinylated RON2 peptide binding. Potency, µM (top dose mostly 58.2 µM), for inactives: top-dose activity change, negative = inhibition, actives largely listed as inhibitors. hit rate 0.2% among 360,000. AID 720542;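 note: 0% = vehicle wells and -100% = peptide control; nearly all actives have a fitted effect of over 45% in size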
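AMA1 (3D7) with his tag at 25 nM final met compounds first, then biotinylated RON2 peptide at 25 nM; detection used donor plus acceptor beads, 10 µg/mL apiece, read by AlphaScreen after 30 min at room temperature.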
AmpC detergent = inhibitors of E. coli AmpC beta-lactamase with detergent; P00811; AmpC hydrolysis of nitrocefin, absorbance 480 nm, 0.01% Triton; Potency, µM (highest dose often 114 µM), for inactives: at the highest dose activity change, negative = inhibition, actives largely listed as inhibitors; hit rate 0.041% among 370,000;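 note: 0% = no-compound wells and -100% = no-enzyme wells; nearly all actives have a fitted effect of over 25% in size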
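20 mM phosphate pH 7.0 + 0.01% (detergent screen) or 0.0001% Triton X-100; 5.3 nM AmpC reagent; cpd preinc 15 min RT; nitrocefin (800 uM stock) to start; A480 q20 s × 4 min; Activity was normalised to no-enzyme and no-compound control wells.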
HCV inhibitor = blocks hepatitis C virus | Huh7.5.1 HCVcc-Cre infection, luciferase reporter, 44 h | Potency, µM (highest dose often 41.8 µM), for inactives: at the highest dose activity change, negative = inhibition, usual class: inhibitors | hit rate 3.4% among 340,000
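Whole-lifecycle infectious HCVcc-Cre system; cells 1,000/well, compound then virus (~0.5 moi) added 4 h after plating, 44 h culture. Luciferase read 15 sec following 15 min substrate incubation, room temp.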
An asterisk follows results filed as active; ? = inconclusive; . = no result shown; ! = not confirmed by another sample; [ ] = another dose, or the depositor's remark. Calls come from the whole dose curve; as a rule, active = well fitted curve in the direction sought with a large enough effect; inconclusive = small, poorly fitted or top-dose-only effect, or another doubt; inactive = no such curve, though single readings can be large; an effect the other way counts as inactive or inconclusive. Unless noted, % is set by controls: 0 for no effect and ±100 for the full control effect; potency is the fitted concentration of half-maximal effect.

SMILES	AmpC inh no detg	Pf growth 96h	Pf growth 48h	AMA1-RON2 inh	AmpC detergent	HCV inhibitor
COc1ccc(NCc2nc3ccccc3n2CCOc2ccccc2C)cc1	.	.	.	.	12.1%	.
Cc1cc(C)n(C(=O)CNC(=O)c2ccc3c(c2)OCCO3)n1	-9.1%	1.85µM*	24.3%	-12.0%	-0.6%	0.7%
CNS(=O)(=O)c1cn(CC(=O)Nc2ccc(OC)cc2OC)cc1S(=O)(=O)NC	.	.	.	.	20.3%	.
Cc1ccc(C(=O)c2oc3ccccc3c2NC(=O)COc2ccccc2Cl)cc1	.	.	.	.	-2.0%	.
CCn1c2ccc(F)cc2c2nnc(NN)nc21	0.3%	3.7µM*	?	54.7%	5.7%	-2.7%
O=C(N/N=C/c1cc(Br)cc(Br)c1O)c1cccc(N2CCCC2=O)c1	-20.0%	10.4µM*	75.0%	?	2.5%	?
COc1ccc(Cl)cc1NC(=O)CSc1ccc(-c2sc(C)nc2C)nn1	.	.	.	.	7.5%	.
CC1=C(C(=O)OC2CCCCC2)C(c2ccccc2)NC(=O)N1 (stereo not drawn)	-21.9%	9.28µM*	8.4%	-8.1%	-5.1%	10µM*
COc1ccc2c(c1)CCc1sc(NC(=O)c3ccc(Br)cc3)nc1-2	.	.	.	.	14.1%	.
COc1ccc(NC(=O)CSC2=Nc3ccccc3C3=NC(Cc4ccccc4)C(=O)N23)cc1 (stereo not drawn)	.	.	.	.	-0.4%	.
COc1cc(N)c(C(=O)c2nccc3cc(OC)c(OC)cc23)cc1OC	-12.1%	5.22µM*	0.0%	-8.3%	?	17.7%
O=c1c2c3nc4ccccc4nc3n(-c3ccc4c(c3)OCCO4)c2ncn1C1CCCC1	2.8%	.	8.28µM*	40.3%	-8.1%	5.9%
COc1ccc(CCNC(=O)c2ccc(CNS(=O)(=O)c3cc(C)ccc3C)cc2)cc1OC	-10.3%	5.22µM*	.	4.0%	-13.2%	?
CC(C)(C)C1CCC(=NOC(=O)c2ccc(F)cc2)CC1 (stereo not drawn)	-20.2%	10.4µM*	?	1.2%	?	12.4%
COc1ccc(-c2nc(Cn3c(SCc4ccc(C)cc4)nc4cccnc43)c(C)o2)cc1OC	.	.	.	.	17.4%	.
COc1ccc(/C=N/NC(=O)c2cccc([N+](=O)[O-])c2)cc1OS(=O)(=O)c1ccc(C)cc1	-26.7%	-30.3%	?	-1.4%	1.8%	-22.4%
CCCCC(=O)Nc1ccc2nc(SCC(=O)N3CCc4ccccc43)sc2c1	.	.	.	.	-3.1%	.
O=C(NCCC1=CCCCC1)C1CCN(S(=O)(=O)c2cccc3nsnc23)CC1	-12.9%	1.85µM*	?	7.2%	1.1%	4.0%
CCCCC[C@H](O)/C=C/[C@H]1CCC(=O)[C@@H]1CCCCCCC(=O)N1CCCCC1CO (stereo partly drawn)	150.9%	?	9.28µM*	-4.9%	-0.2%	-26.1%
C=Cc1ccc(COc2ccc3oc(-c4ccccc4)c(C(=O)OCC)c3c2)cc1	.	.	.	.	10.2%	.
Cc1ccc(C)c(NC(=O)CSc2nnc(CNC(=O)c3ccco3)n2C)c1	-6.2%	2.08µM*	27.8%	-5.9%	4.1%	-1.8%
O=C(NCCC1=CCCCC1)C1CCN(S(=O)(=O)c2ccccc2C(F)(F)F)CC1	22.3%	?	10.4µM*	-9.1%	0.3%	0.8%
CC[C@@]12C(=O)N(c3cccc(F)c3)C(=O)N1[C@H](c1ccc(Cl)cc1)[C@@H]1C(=O)N(C3CCCCC3)C(=O)[C@@H]12	115.8%	?	?	-12.8%	-0.6%	-17.5%
COc1ccccc1C1C=C(c2ccc(Cl)cc2)Nc2nc(-c3ccc(Cl)cc3)nn21 (stereo not drawn)	.	.	.	.	14.1%	.
COc1ccc(NC(=O)c2cc3c(Cl)nc4ccccc4c3s2)c(OC)c1	-20.0%	-7.7%	28.2%	22.4%	-6.2%	0.4%
SMILES	AmpC inh no detg	Pf growth 96h	Pf growth 48h	AMA1-RON2 inh	AmpC detergent	HCV inhibitor
COc1ccc(-c2csc3nc[nH]c(=O)c23)cc1OC	-5.6%	-4.4%	-19.3%	-7.5%	5.6%	-3.8%
Cc1ccc(-c2n[nH]c(=S)c3ccccc23)cc1	-8.4%[11.4 µM]	?	0.0%	84.7%	8.9%	2.0%
COc1ccccc1N1CCN(C(=O)CN2C(=O)COc3ccc(S(=O)(=O)N4CCOCC4)cc32)CC1	.	.	.	.	-6.4%	.
COc1ccc(CN2CCC(n3nccc3NC(=O)c3ccc4c(c3)OCO4)CC2)cc1C	46.5%	58.1%	11.7µM*	-6.4%	3.5%	-20.0%
Cc1ccc(OCC(=O)Nc2ccc(S(=O)(=O)Nc3ncccn3)cc2)c(C(C)(C)C)c1	.	.	.	.	-12.0%	.
COc1cccc(CNS(=O)(=O)c2c(C)nc3sccn3c2=O)c1	-14.9%	0.522µM*	3.9%	-0.2%	?	7.3%
CC(=O)c1ccc(NC(=O)CSc2ccc3nc(-c4ccccc4)cn3n2)cc1	.	.	.	.	-5.5%	.
COc1ccc(C2C3=C(Nc4ncnn42)c2ccccc2CC3)cc1OC (stereo not drawn)	-1.3%	?	?	.	-7.9%	.
Cc1ccc(C(c2nnnn2CC2CCCO2)N2CCN(c3cccc(C)c3C)CC2)cc1 (stereo not drawn)	1.3%	.	13.1µM*	-9.3%	-8.1%	11.2µM*!
O=C1c2ccccc2NC2CCCCC12 (stereo not drawn)	-16.5%	2.9%	1.85µM*	-6.7%	-16.7%	-22.7%
O=C(Nc1nc(-c2ccccn2)cs1)c1cc(S(=O)(=O)N2CCOCC2)ccc1F	5.8%	10.4µM*	10.4µM*	-48.1%	?	?
COc1ccc(OC)c(N2CC(O)=C(c3nc4ccccc4s3)C2=N)c1	20.7%	?	?	43.0%	-0.8%	25.1µM*
CC1C(=O)CC(c2ccccc2)NC1c1ccccc1 (stereo not drawn)	-17.1%	-1.4%	.	9.1%	0.1%	25.7%
COc1cc(OC)cc(OCC(O)Cn2cnc(-c3ccccc3)c2)c1 (stereo not drawn)	33.2%	0.8%	13.1µM*	-10.2%	-14.0%	?
COc1cc(-c2noc(-c3ccc(NC4CCCC4)c([N+](=O)[O-])c3)n2)cc(OC)c1OC	.	.	.	.	19.3%	.
O=C(N/N=C/c1cccnc1)c1cccc(Br)c1	-18.0%	6.57µM*	5.3%	29.7%	-10.5%	18.5%
Cc1ccc(C)c(NC(=O)C(=O)NCC(c2cccnc2)N2CCN(c3ccc(F)cc3)CC2)c1 (stereo not drawn)	.	.	.	.	2.2%	.
CC(C)NCCOc1cccc(Br)c1	-6.0%	-2.4%	.	15.7%	0.3%	24.7%
O=C(Cn1ccn(-c2ccc(F)c(F)c2)c(=O)c1=O)Nc1ccccc1F	.	.	.	.	20.9%	.
CCOc1ccc(CC(=N)C2=C(O)CC(C)(C)CC2=O)cc1OCC	-19.2%	?	0.9%	19.3%	-10.4%	29.5%
O=C(c1cc([N+](=O)[O-])ccc1N1CCCCC1)N1CCCC1	-6.5%	7.38µM*	31.1%	7.3%	4.1%	13.7%
